Experimental data reported in the supplement of paper PMC10849652.
About 7,900 targets were measured; listed, in parts, are those with a hit and a random draw of the rest. About 0.6% of all pairs of compound and target were hits. Unmarked numbers belong to inactive results.

Assays:
Experiment in all cases: log2 fold change, soluble protein after heating vs DMSO (PISA); higher = thermal stabilisation; K562 cells, 10 uM, 30 min; active = over 0.2 and 3.5 SD of the protein, either way, in both replicates (recomputed)
bafetinib = compound: Cc1ccc(NC(=O)c2ccc(CN3CC[C@H](N(C)C)C3)c(C(F)(F)F)c2)cc1Nc1nccc(-c2cncnc2)n1 [bafetinib]
Procedure, shortened: (§1)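 For each measurement, 10 μM compound was applied for 30 min to K562 cells at 2×10^6 cells/mL. Aliquots were heated for 3 min across 48°C-58°C, pooled, and extracted in PBS with 0.5% NP-40 at 4°C; the supernatant after 21,000xg for 90 min was soluble protein. This was quantified by TMTpro 16plex LC-MS/MS with channel sums equalised, and thermal stability was reported relative to control samples from duplicates, on a log2 fold-change scale.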

[1] = compound: Cc1cccc(CC(=O)N2CCc3c2ccc(-c2cn(C)c4ncnc(N)c24)c3F)n1
Procedure, shortened: as §1

nilotinib = compound: Cc1cn(-c2cc(NC(=O)c3ccc(C)c(Nc4nccc(-c5cccnc5)n4)c3)cc(C(F)(F)F)c2)cn1 [nilotinib]
Procedure, shortened: as §1

[2] = compound: Cc1nc(Nc2n[nH]c3c2CN(C(=O)N[C@H](CN(C)C)c2ccccc2)C3(C)C)c2sccc2n1
Procedure, shortened: as §1

dasatinib = compound: Cc1nc(Nc2ncc(C(=O)Nc3c(C)cccc3Cl)s2)cc(N2CCN(CCO)CC2)n1 [dasatinib]
Procedure, shortened: as §1

[3] = compound: Cc1ncc(-c2ccnc(Nc3ccc(S(C)(=O)=O)cc3)n2)n1C(C)C
Procedure, shortened: as §1

[4] = compound: Cn1cc(-c2ccc3c(c2)CCN3C(=O)Cc2cccc(C(F)(F)F)c2)c2c(N)ncnc21
Procedure, shortened: as §1

[5] = compound: Cn1cc(-c2ccc3nnc(C(F)(F)c4ccc5ncccc5c4)n3n2)cn1
Procedure, shortened: as §1

tipifarnib = compound: Cn1cncc1[C@@](N)(c1ccc(Cl)cc1)c1ccc2c(c1)c(-c1cccc(Cl)c1)cc(=O)n2C [tipifarnib]
Procedure, shortened: as §1

mubritinib = compound: FC(F)(F)c1ccc(/C=C/c2nc(COc3ccc(CCCCn4ccnn4)cc3)co2)cc1 [mubritinib]
Procedure, shortened: as §1

Chain of UniProt O15066 (O15066 whole entry, looked up): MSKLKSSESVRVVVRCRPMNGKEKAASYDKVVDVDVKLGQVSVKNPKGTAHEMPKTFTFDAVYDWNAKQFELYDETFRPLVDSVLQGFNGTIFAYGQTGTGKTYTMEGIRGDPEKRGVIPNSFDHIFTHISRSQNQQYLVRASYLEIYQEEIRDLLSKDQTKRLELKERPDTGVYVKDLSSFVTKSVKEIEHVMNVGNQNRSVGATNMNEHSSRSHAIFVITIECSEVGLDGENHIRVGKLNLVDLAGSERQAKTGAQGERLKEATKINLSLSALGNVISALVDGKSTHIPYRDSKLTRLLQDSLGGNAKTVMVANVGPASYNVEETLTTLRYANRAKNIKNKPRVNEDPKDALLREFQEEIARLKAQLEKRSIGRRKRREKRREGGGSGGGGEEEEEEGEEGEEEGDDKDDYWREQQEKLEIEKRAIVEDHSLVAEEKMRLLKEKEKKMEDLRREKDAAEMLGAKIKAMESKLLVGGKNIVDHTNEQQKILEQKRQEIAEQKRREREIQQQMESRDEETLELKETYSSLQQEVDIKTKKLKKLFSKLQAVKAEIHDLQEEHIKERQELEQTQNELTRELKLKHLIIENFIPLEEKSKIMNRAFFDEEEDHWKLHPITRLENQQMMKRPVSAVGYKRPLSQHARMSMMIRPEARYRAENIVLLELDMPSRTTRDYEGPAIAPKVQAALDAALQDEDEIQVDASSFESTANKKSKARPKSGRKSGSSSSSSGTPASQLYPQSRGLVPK
Chain of UniProt Q9Y287 (Q9Y287 whole entry, looked up): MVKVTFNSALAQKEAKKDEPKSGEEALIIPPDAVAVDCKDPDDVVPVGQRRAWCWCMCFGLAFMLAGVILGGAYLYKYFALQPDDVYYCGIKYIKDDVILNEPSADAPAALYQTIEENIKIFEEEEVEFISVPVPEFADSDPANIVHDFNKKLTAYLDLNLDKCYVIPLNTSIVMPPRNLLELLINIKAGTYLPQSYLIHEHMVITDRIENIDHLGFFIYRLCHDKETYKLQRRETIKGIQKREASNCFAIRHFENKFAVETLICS
Chain of UniProt Q6UB28 (Q6UB28 whole entry, looked up): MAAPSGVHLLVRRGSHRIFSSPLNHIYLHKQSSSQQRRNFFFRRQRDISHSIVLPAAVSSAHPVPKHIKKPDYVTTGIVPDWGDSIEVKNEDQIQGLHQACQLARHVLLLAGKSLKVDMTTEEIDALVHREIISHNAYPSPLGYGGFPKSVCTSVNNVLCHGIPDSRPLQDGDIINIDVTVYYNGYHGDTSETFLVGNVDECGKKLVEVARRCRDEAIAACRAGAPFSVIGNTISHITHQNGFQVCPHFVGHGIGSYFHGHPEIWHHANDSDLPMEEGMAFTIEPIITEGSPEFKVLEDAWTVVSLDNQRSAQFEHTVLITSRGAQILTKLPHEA
Chain of UniProt Q08334 (Q08334 whole entry, looked up): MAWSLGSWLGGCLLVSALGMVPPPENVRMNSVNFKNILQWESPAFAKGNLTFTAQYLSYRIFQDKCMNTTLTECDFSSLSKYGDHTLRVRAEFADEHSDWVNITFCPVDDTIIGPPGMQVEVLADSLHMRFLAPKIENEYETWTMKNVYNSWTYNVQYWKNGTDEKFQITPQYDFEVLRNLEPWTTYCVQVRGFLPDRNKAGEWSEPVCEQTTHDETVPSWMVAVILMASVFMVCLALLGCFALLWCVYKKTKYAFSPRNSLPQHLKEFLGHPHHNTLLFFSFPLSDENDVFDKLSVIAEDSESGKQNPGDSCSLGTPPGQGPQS
Chain of UniProt Q9H3U5 (Q9H3U5 whole entry, looked up): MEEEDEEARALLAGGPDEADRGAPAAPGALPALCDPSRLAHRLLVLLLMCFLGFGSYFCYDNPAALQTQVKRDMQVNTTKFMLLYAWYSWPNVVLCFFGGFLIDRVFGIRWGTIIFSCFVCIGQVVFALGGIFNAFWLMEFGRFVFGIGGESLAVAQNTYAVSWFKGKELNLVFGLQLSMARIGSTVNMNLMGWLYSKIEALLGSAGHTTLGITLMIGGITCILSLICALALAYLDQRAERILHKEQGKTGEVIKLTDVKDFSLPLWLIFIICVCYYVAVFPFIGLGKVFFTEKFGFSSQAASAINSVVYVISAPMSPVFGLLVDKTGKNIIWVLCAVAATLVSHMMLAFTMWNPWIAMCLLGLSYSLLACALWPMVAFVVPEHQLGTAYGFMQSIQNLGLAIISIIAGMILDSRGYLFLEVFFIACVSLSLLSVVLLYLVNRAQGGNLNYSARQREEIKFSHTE
Chain of UniProt O43934 (O43934 whole entry, looked up): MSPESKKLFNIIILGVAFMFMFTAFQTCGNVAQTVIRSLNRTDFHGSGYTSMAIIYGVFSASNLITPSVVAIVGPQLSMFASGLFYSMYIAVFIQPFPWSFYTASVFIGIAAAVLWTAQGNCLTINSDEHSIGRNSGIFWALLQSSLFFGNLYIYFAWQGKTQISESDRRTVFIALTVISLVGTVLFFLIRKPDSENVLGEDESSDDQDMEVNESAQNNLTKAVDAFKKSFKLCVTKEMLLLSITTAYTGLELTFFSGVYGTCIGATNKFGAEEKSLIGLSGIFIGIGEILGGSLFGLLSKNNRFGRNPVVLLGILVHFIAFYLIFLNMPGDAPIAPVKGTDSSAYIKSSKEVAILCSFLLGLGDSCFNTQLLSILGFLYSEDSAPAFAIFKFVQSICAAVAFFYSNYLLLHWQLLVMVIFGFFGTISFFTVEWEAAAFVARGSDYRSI
Chain of UniProt Q14680 (Q14680 whole entry, looked up): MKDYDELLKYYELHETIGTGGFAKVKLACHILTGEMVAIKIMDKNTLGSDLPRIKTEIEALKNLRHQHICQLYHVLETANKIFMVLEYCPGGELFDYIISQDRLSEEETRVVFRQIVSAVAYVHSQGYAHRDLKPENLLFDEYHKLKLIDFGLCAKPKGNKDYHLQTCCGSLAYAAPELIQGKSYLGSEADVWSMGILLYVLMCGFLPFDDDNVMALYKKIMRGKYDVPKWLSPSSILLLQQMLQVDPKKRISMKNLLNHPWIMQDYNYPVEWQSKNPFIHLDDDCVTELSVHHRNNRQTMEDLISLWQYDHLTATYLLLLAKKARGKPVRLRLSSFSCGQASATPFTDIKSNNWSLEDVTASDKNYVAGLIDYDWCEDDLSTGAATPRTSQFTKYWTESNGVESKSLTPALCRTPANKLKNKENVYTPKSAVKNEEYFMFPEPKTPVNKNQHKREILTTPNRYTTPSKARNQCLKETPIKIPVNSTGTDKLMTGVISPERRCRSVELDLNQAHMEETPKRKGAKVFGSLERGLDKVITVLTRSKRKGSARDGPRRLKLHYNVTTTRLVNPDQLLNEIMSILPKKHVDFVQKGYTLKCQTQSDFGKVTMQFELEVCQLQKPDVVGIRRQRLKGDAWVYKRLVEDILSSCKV
Chain of UniProt Q8WVP7 (Q8WVP7 whole entry, looked up): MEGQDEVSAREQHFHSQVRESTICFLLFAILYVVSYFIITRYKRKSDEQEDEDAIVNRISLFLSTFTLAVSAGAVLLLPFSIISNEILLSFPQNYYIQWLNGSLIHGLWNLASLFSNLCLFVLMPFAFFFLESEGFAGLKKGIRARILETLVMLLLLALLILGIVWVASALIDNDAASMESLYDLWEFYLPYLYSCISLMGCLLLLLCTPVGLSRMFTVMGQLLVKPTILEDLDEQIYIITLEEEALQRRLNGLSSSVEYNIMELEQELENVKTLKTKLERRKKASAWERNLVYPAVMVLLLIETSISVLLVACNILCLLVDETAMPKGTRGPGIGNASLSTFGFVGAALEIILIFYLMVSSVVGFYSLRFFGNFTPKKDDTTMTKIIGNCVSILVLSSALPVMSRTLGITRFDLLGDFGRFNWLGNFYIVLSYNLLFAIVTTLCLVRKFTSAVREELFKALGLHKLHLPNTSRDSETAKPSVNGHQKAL
Chain of UniProt Q9Y2E5 (Q9Y2E5 whole entry, looked up): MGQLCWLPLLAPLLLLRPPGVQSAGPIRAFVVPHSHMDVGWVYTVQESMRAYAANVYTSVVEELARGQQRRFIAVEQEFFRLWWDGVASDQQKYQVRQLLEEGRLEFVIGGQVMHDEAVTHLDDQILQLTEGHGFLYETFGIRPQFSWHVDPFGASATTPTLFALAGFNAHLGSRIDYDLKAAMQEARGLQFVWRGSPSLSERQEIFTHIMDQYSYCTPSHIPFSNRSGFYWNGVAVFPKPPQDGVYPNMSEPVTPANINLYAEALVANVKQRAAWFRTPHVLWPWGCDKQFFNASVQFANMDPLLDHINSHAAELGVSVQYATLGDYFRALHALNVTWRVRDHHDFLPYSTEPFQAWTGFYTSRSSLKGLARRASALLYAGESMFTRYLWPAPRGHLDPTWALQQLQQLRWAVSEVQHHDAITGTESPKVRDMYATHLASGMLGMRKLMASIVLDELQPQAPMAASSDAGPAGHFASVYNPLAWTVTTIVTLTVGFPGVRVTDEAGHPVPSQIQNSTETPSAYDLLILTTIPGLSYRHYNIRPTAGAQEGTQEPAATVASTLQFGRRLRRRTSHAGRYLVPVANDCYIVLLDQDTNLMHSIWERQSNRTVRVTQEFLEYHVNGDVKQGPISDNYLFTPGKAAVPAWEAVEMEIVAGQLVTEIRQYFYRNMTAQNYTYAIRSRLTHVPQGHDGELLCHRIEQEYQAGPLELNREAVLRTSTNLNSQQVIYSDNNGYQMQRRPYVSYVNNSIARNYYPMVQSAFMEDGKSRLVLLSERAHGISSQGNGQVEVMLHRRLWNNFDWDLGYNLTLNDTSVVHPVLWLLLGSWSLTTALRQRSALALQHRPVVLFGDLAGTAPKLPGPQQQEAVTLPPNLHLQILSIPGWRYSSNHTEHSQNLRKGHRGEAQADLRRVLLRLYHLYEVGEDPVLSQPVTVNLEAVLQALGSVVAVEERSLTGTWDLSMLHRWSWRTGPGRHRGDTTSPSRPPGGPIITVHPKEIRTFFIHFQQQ
Chain of UniProt O43513 (O43513 whole entry, looked up): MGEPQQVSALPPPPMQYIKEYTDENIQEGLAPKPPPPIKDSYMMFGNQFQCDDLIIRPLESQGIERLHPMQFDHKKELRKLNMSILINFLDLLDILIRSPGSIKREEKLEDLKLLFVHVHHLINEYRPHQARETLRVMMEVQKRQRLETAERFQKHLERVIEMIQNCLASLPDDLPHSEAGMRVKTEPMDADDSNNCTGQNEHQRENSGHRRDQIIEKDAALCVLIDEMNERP

Target	log2 fold change (bafetinib)	log2 fold change [1]	log2 fold change (nilotinib)	log2 fold change [2]	log2 fold change (dasatinib)	log2 fold change [3]	log2 fold change [4]	log2 fold change [5]	log2 fold change (tipifarnib)	log2 fold change (mubritinib)
IRF3 (UniProt Q14653)	0.033	0.023	0.066	-0.191	-0.1	-0.04	0.106	0.005	-0.023	0.039
MFSD1 isoform 6 (UniProt Q9H3U5)	-0.123	0.066	-0.017	0.046		-0.016	-0.034	0.033	0.05	0.005
IMMP1L (UniProt Q96LU5)	-0.024		-0.044	0.059	0.098	0.03	0.068	0.071	0.02	0.048
MCM10 (UniProt Q7L590)	0.182	-0.044	0.046	-0.001		-0.008			-0.155	0.09
IL10RB (UniProt Q08334)	-0.079	-0.031	0.026	0.151	0.068	0.105			0.126	
LAMP2 isoform 2 (UniProt P13473)	-0.014	-0.014	0.018	-0.009	-0.047	0	0.005		0.126	0.003
KIF1B isoform 4 (UniProt O60333)	-0.056	-0.004	0.01	0.073	-0.066	-0.064	-0.044	0.033	-0.004	-0.004
METAP1D (UniProt Q6UB28)	-0.089		-0.114	0.036	0.007	0.079	-0.034	-0.071	-0.023	0.028
MCU (UniProt Q8NE86)	-0.173	0.032	-0.017	0.128	-0.055	-0.026	-0.03	0	-0.005	0.024
IP6K1 (UniProt Q92551)	0.02	0.033			-0.361		0.024	0.116	-0.038	0.137
MBLAC1 (UniProt A4D2B0)	-0.017	0.065			-0.129		0.086	-0.125	0.094	-0.045
MASTL (UniProt Q96GX5)	0.143		0.014	0.002	-0.105	0.021	-0.052	0.276		-0.093
IL27RA (UniProt Q6UWB1)	-0.098		0.086	-0.06	0.055	-0.006	-0.039	-0.109	0.159	0.005
KIF3B (UniProt O15066)	0.007	0.122			-0.06		0.002	-0.048	-0.07	0.115
MFSD8 (UniProt Q8NHS3)	-0.006	-0.12			0.061		-0.007	0.017	-0.042	-0.002
MGRN1 isoform 2 (UniProt O60291)	-0.07	-0.227					-0.149	0.027	0.2	
MFSD11 (UniProt O43934)	-0.047	-0.032	-0.038	0.046	-0.004	-0.119	0.17		-0.047	0.063
MED7 (UniProt O43513)	0.191		-0.029	-0.041	-0.063	0.094	-0.05	0.069	0.271	
LPGAT1 (UniProt Q92604)	-0.086		-0.04	-0.128	0.086	0.048	0.055	-0.082	0.01	0.067
ITM2B (UniProt Q9Y287)	-0.112		0.006	-0.062	0.006	0.033	0.035	-0.04	0.006	0.059
MELK (UniProt Q14680)	-0.06	0.086	0.033	-1.04 (active)	-0.149	0.14	-0.092		0.097	
MARK2 (UniProt E9PC69)	0.116		-0.007	-0.451	-0.158	-0.031	-0.038	-0.088	-0.215	
LMBR1 isoform 3 (UniProt Q8WVP7)	-0.182	0.007			0.012		0.093	-0.143	-0.044	0.063
KCNK5 (UniProt O95279)	-0.31	0.025			-0.472		0.139		-0.183	0.076
MAN2B2 (UniProt Q9Y2E5)	-0.302		-0.171	0.057	0.013	-0.023		-0.088	0.093	0.147
